Experimental data: PubChem BioAssay (NCI)
The panel holds about 83,000 compounds, 20% with a hit somewhere; the sample as a whole holds those more often.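 Activity criterion: percent growth below 10, measured after cells in 96-well plates were exposed to a single compound concentration for 48 hours.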 Values without a mark were called inactive. Activity calls are given as the source filed them.

Experiments:
Test in all cases: NCI-60 one-dose screen, 48 h (100 = growth as untreated, 0 = no growth, -100 = all killed)
Details in all cases: 10 µM
HCT-15 colon = test system: HCT-15 colon
HT29 colon = test system: HT29 colon
SNB-75 CNS = test system: SNB-75 CNS
SNB-19 CNS = test system: SNB-19 CNS
U251 CNS = test system: U251 CNS
PC-3 prostate = test system: PC-3 prostate
SK-MEL-5 melanoma = test system: SK-MEL-5 melanoma
UACC-62 melanoma = test system: UACC-62 melanoma
LOX IMVI melanoma = test system: LOX IMVI melanoma
SK-MEL-28 melanoma = test system: SK-MEL-28 melanoma

Compound	growth (HCT-15 colon)	growth (HT29 colon)	growth (SNB-75 CNS)	growth (SNB-19 CNS)	growth (U251 CNS)	growth (PC-3 prostate)	growth (SK-MEL-5 melanoma)	growth (UACC-62 melanoma)	growth (LOX IMVI melanoma)	growth (SK-MEL-28 melanoma)
CCNCCCn1c2c(c3cc(OC)c(OC)cc3c1=O)C(=O)c1cc3c(nc1-2)OCO3	-83% (active)	26.1%	56.5%	24.9%	21.7%	43.7%	22.5%	-15.3% (active)	-97.9% (active)	71%
COc1cc2c3c(n(CCCNC(C)C)c(=O)c2cc1OC)-c1nc2c(cc1C3=O)OCO2	-87.9% (active)	-65.4% (active)	78.6%	33.2%	-76.3% (active)	-66.1% (active)	54.4%	22%	-97.3% (active)	49.2%
O=C(Nc1ccc(I)cc1)Nc1nc2ccc([N+](=O)[O-])cc2s1	-100% (active)	-93.3% (active)	-93.4% (active)	-94.3% (active)	-94% (active)	-75.7% (active)	-100% (active)	-98% (active)	-100% (active)	-99% (active)
COc1ccc2[nH]c(O)c(N=NC(=O)COc3ccc(NC(=O)Nc4ccc(Cl)cc4)cc3)c2c1	99.5%	8.21% (active)	42.8%	3.67% (active)	-87.2% (active)	18%	32.2%	-30.2% (active)	-59.7% (active)	-72.3% (active)
CN(C(=O)c1ccc(C(F)(F)F)cc1C(F)(F)F)c1sc2c(c1C#N)CCC(=O)C2	10.4%	106%	105%	88.7%	-11.7% (active)	0.435% (active)	25.9%	55.7%	29.2%	106%
CN1C(=O)N(C)C2SC(N/N=C/c3ccccc3)=NC21 (centres undefined)	30.1%	38.5%	60.7%	74.6%	60.4%	84.7%	68.4%	42.5%	63.4%	75.5%
C=C[C@H]1[C@H](O[C@@H]2OC(CO)[C@@H](O)[C@H](O)C2OC(=O)c2c(O)cc(O)cc2-c2cccc(O)c2)OC=C2C(=O)OCC[C@H]21 (some centres undefined)	93.7%	108%	93.2%	97.2%	104%	103%	100%	98%	99.3%	102%
O=C(CSc1nnc(-c2ccc3nc(-c4ccccc4)[nH]c3c2)o1)Nc1ccc(Br)cc1	38.1%	64.9%	99.1%	49.7%	11.5%	61.4%	86.9%	59.8%	-4.8% (active)	76.9%
COC[C@@H](CC(C)C)N=C1N/C(=C\c2ccc3ncsc3c2)C(=O)N1C	2.01% (active)	6.85% (active)	27.5%	14.6%	15.4%	23.6%	-57.3% (active)	-64.9% (active)	-51.2% (active)	-1.69% (active)
C=C(c1ccc(OC)c(N)c1)c1cc(C)nc2ccccc12	3.55% (active)	-20.8% (active)	21.4%	10.3%	7.35% (active)	31.2%	-55% (active)	24.1%	10.3%	62.4%
O=c1c2ccccc2nc(COc2ccccc2)n1/N=C/c1ccc(N2CCCC2)cc1	82.8%	79.9%	108%	89.5%	105%	80.3%	62.4%	61.6%	86.6%	100%
O=C(CSc1nnc(-c2ccc3nc(-c4ccccc4)[nH]c3c2)o1)Nc1ccc(Cl)cc1	15.7%	17.4%	66.1%	63.9%	48.9%	43.3%	15.3%	34.3%	-2.86% (active)	41.8%
O=C(CSc1nnc(-c2c[nH]c3ccccc23)n1-c1ccccc1)c1ccc(Br)cc1	44%	57.4%	38.8%	70.2%	61.6%	46.2%	17.2%	35.2%	41.8%	34.9%
COC1CC(Cn2cc(COc3ccc4ccc(=O)oc4c3)nn2)C(OCc2ccccc2)C(OCc2ccccc2)C1OCc1ccccc1 (centres undefined)	88.9%	108%	92.5%	95.1%	100%	92.7%	83.2%	82.6%	99.4%	105%
O=C(CS(=O)(=O)c1oc(-c2ccc(Cl)cc2)nc1S(=O)(=O)c1ccc(Cl)cc1)N1CCOCC1	-53.6% (active)	-48.9% (active)	54.7%	86.2%	35.9%	63.3%	77.6%	56.7%	-90.8% (active)	35%
CCCCCCCCCCCCCCCCCCCC(=O)NCCc1c[nH]c2ccc(OC(=O)CCCC(=O)OCCOOCCOOCCOOCCOOCCOOCCOOCCOOCCOOCCOOCCOOCCOOCCOC)cc12	56%	63.4%	110%	69.1%	-31.3% (active)	22%	99.6%	67.1%	27.2%	88%
COc1ccc(-c2cc(-c3cc(C(=O)c4ccccc4)n4ccc(C)cc34)nc(N)c2C#N)cc1	78%	75%	91.5%	45.1%	45.4%	63.5%	67.7%	64.6%	51.3%	87.6%
N#Cc1ccc(-c2nn(-c3ccc(C(=O)O)cc3)cc2CNc2cccc(Br)c2)cc1	35.5%	50.7%	101%	51.7%	37%	40.1%	24.1%	41.8%	13.2%	35.6%
O=C(NO)c1ccc(CNC(=O)[C@H]2Cc3c([nH]c4ccccc34)[C@H](c3ccccc3)N2)cc1	72.4%	20.2%	52.3%	39.4%	13.4%	33.3%	8.18% (active)	-24.5% (active)	19.6%	6.06% (active)
O=C1Nc2ccc(Cl)cc2/C1=C/c1cccc(OCc2ccccn2)c1	-66.8% (active)	-63.8% (active)	34.8%	0.791% (active)	-90.7% (active)	-9.7% (active)	-47.3% (active)	-81.2% (active)	-89.9% (active)	-49.2% (active)
C=C1CCC2C3(C)COC(c4cc(F)cc(F)c4)OC3CCC2(C)C1C/C=C1/C(=O)OCC1O (centres undefined)	-34.6% (active)	-29.3% (active)	-45.9% (active)	-78.5% (active)	-95.2% (active)	-32.1% (active)	-88.6% (active)	-15.2% (active)		-70.7% (active)
O=C(NO)c1ccc(Cn2ccc3c(NCc4ccccc4)ncnc32)cc1	-16.7% (active)	0.726% (active)	-8.17% (active)	-7.76% (active)	-34% (active)	7.14% (active)	-75% (active)		-99.6% (active)	0.239% (active)
COc1ccc(NC(=O)Nc2ccc(OCC(=O)N=Nc3c(O)[nH]c4ccc([N+](=O)[O-])cc34)cc2)cc1	106%	95.2%	72.4%	40.4%	25%	81.9%	96%	104%		115%
COc1ccc(CN2[C@H](C(=O)NCCCCCCC(=O)NO)Cc3c([nH]c4ccccc34)[C@H]2C2CC2)cc1	8.85% (active)	6.33% (active)	10.2%	6.72% (active)	-20.8% (active)	19.1%	-88% (active)	-68.6% (active)	-100% (active)	9.84% (active)
CCN(CC)CCOc1ccc(C(=C(C)c2ccccc2)c2ccc(OCCN(CC)CC)cc2)cc1	-31.2% (active)	-57.6% (active)	6.51% (active)	9.06% (active)	-21.8% (active)	22.7%	-100% (active)		-98.8% (active)	-96.5% (active)
CN1CCCN(Cc2ccc(C(=O)Nc3cccc(Nc4ccc5cc(O)ccc5n4)c3)cc2C(F)(F)F)CC1	14.6%	27.8%	32.2%	81.1%	33.7%	51.3%	32.4%		-100% (active)	-67.9% (active)
COc1ccc2c3nc4cc(C)c(C)cc4nc3n(CCN(C)C)c2c1	1.95% (active)	31.4%	21.5%	9.9% (active)	-73.1% (active)	21.2%	-80.7% (active)	3.37% (active)		-63.9% (active)
